Measured values reported in PubChem BioAssay (EPA / NIEHS).
Inconclusive results are not listed. Active and inactive are the calls of the source. The calls were made as follows, unless noted: active = hit-call score of the fitted dose curve at least 0.9, where 1 is the maximum; inactive = score below 0.9.

Key:
[1] = biological target: Glucocorticoid receptor (Homo sapiens) (UniProt P04150); assay: ATG_GR_TRANS: Attagene TRANS-FACTORIAL HepG2 Assay for human Glucocorticoid Receptor (GR) (AID 2282978; active = hit-call score of the fitted dose curve at least 0.9, where 1 is the maximum;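 also: activators score as hits since higher reporter transcript over DMSO is fitted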); details: HepG2 Attagene TRANS GR reporter, mRNA transcription
In short: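 Transiently transfected HepG2 cells express chimeric NR-GAL4 proteins acting on GAL4-UAS reporter units. Compounds are applied for 24 h. mRNA induction over DMSO is measured by capillary electrophoresis.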

[2] = biological target: Oxysterols receptor LXR-beta (Homo sapiens) (UniProt P55055); assay: ATG_LXRb_TRANS: Attagene TRANS-FACTORIAL HepG2 Assay for human Liver X Receptor beta (LXRb) (AID 2282981; active = hit-call score of the fitted dose curve at least 0.9, where 1 is the maximum); details: HepG2 Attagene TRANS GAL4-LXRb reporter, mRNA
In short: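 Transient transfection HepG2 (multiplexed RTUs, GAL4-UAS); NR-Gal4 chimera; 24 h exposure; RNA → RT-PCR → 6-FAM primer extension → HpaI → CE; increase vs DMSO.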

[3] = ATG_M_32_TRANS: Attagene TRANS-FACTORIAL HepG2 Assay for M32 Transcription Factor (Internal Marker) (AID 2282984; active = hit-call score of the fitted dose curve at least 0.9, where 1 is the maximum;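 also: transcript level of a background control reporter unit measured by RT-PCR and capillary electrophoresis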); details: HepG2 Attagene TRANS M32 internal marker reporter
In short: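 Measures reporter mRNA induction in human HepG2 liver cells after 24 h chemical treatment. Transcripts from transiently transfected GAL4-UAS reporter units are amplified, fluorescently labelled and sized by capillary electrophoresis; gain of signal relative to DMSO.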

[4] = biological target: Transcriptional activator Myb (Homo sapiens) (UniProt P10242); assay: ATG_Myb_CIS: Attagene CIS-FACTORIAL HepG2 Assay for human Myeloblastosis (Myb) Proto-Oncogene Transcription Factor (AID 2282986); details: HepG2 Attagene CIS-FACTORIAL Myb reporter transcription; actives raise or lower the signal
In short: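 Using HepG2 liver cells bearing transiently transfected cis-promoter reporter constructs, the assay measures induction or loss of reporter mRNA after 24 hours of dosing. Detection used fluorescently labeled RT-PCR products separated by capillary electrophoresis.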

[5] = biological target: Nuclear respiratory factor 1 (Homo sapiens) (UniProt Q16656); assay: ATG_NRF1_CIS: Attagene CIS-FACTORIAL HepG2 Assay for human Nuclear Respiratory Factor 1 (NRF1) Orphan Gene (AID 2282987); details: HepG2 NRF1 cis-element reporter, Attagene multiplex; actives raise or lower the signal
In short: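 Reporter mRNA induction or loss in HepG2 cells after 24 h dosing; cis-regulated reporter constructs report endogenous transcription-factor activity. Quantified by RT-PCR/capillary electrophoresis fluorescence, DMSO-referenced.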

[6] = ATG_NFI_CIS: Attagene CIS-FACTORIAL HepG2 Assay for human Nuclear Factor I (NFI) (AID 2282989); details: HepG2 cis-regulatory reporter, NFI response element transcription; actives raise or lower the signal
In short: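 Endogenous TF activity in HepG2 cells transiently transfected with cis-element-driven multiplexed reporter units, read 24 h after dosing. Reporter mRNA quantified by RT-PCR, 6-FAM labelling, HpaI digestion and capillary electrophoresis; bidirectional fit versus DMSO.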

[7] = biological target: Myc proto-oncogene protein (Homo sapiens) (UniProt P01106); assay: ATG_Myc_CIS: Attagene CIS-FACTORIAL HepG2 Assay for human Myelocytomatosis (Myc) Proto-Oncogene Transcription Factor (AID 2282990); details: HepG2, Attagene cis-reporter transcription factor activity; actives raise or lower the signal
In short: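 HepG2, transient MRTU transfection (cis promoters, endogenous TFs); 24 h dosing; TriZol RNA → oligo(dT) RT → PCR → 6-FAM primer extension → HpaI cut → CE. Bidirectional fit vs DMSO.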

[8] = ATG_NRF2_ARE_CIS: Attagene CIS-FACTORIAL HepG2 Assay for human Nuclear Factor Erythroid 2 Related Factor 2 (NFR2) response to Antioxidant Response Elements (ARE) (AID 2282992); details: HepG2 Attagene ARE/NRF2 reporter, transcription factor activity; actives raise or lower the signal;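 as to AC50: reporter mRNA level measured by RT-PCR and capillary electrophoresis fluorescence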
In short: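 HepG2 cells transiently transfected with multiplexed cis-regulated reporter transcription units measure endogenous transcription factor activity. Reporter mRNA at 24 h is quantified by RT-PCR, fluorescent labelling and capillary electrophoresis, with bidirectional fitting relative to DMSO.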

[9] = ATG_Oct_MLP_CIS: Attagene CIS-FACTORIAL HepG2 Assay for human Octamer-Binding Transcription Factor (Oct) (AID 2282993); details: HepG2 Attagene cis-factorial Oct reporter, mRNA; actives raise or lower the signal
In short: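 HepG2 cells transiently transfected with cis-element-driven reporter transcription units (endogenous TF activity); 24 h compound exposure. Reporter mRNA quantified by RT-PCR, 6-FAM labelling, HpaI digestion and capillary electrophoresis; bidirectional fit versus DMSO baseline.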

[10] = BSK_3C_TissueFactor: BioMAP Diversity Plus: 3C Assay for Tissue Factor Biomarker Activity (AID 2282997); details: BioMAP 3C HUVEC, tissue factor biomarker readout; actives raise or lower the signal
In short: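 Endothelial monolayers (human umbilical vein, primary) are dosed, incubated 24 h, and assayed for Tissue Factor by ELISA; DMSO serves as negative control for bidirectional fitting.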

[11] = BSK_3C_uPAR: BioMAP Diversity Plus: 3C Assay for Urokinase-type plasminogen activator receptor (uPAR) Biomarker Activity (AID 2282998); details: BioMAP 3C HUVEC, uPAR biomarker ELISA; actives raise or lower the signal
In short: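 Primary human umbilical vein endothelial cells, 3C system; surface uPAR measured by ELISA 24 h after dosing. Cytotoxicity via SRB total protein in parallel cultures; bidirectional fit against DMSO.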

[12] = BSK_3C_VCAM1: BioMAP Diversity Plus: 3C Assay for Vascular cell adhesion molecule 1 (VCAM1) Biomarker Activity (AID 2282999); details: BioMAP 3C HUVEC, VCAM1 ELISA, cytokine-stimulated; actives raise or lower the signal
In short: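 Endothelial cells from human umbilical vein are treated with test chemical. At 24 h, VCAM-1 is measured by ELISA, and responses in either direction are fitted relative to DMSO.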

[13] = BSK_4H_Eotaxin3: BioMAP Diversity Plus: 4H Assay for Eotaxin 3 Biomarker Activity (AID 2283000); details: primary human endothelial cells (HUVEC); actives raise or lower the signal
In short: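 ELISA quantitation of CCL26 (Eotaxin-3) protein from chemically dosed human vascular endothelial cells at 24 h; increases and decreases both scored relative to DMSO-treated baseline.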

[14] = biological target: human Peroxisome Proliferator-activated Receptor alpha (PPARa), PPARA (gene 5465) (UniProt Q07869); assay: ATG_PPARa_TRANS: Attagene TRANS-FACTORIAL HepG2 Assay for human Peroxisome Proliferator-activated Receptor alpha (PPARa) (AID 2283001; active = hit-call score of the fitted dose curve at least 0.9, where 1 is the maximum;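 as to AC50: potency for gain of reporter signal over DMSO so agonist or activator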)
In short: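 Read-out is fluorescence of reporter cDNA fragments resolved by capillary electrophoresis after RT-PCR. Human HepG2 liver cells carried transfected PPARa-Gal4 chimera and GAL4-UAS reporter units, treated 24 h; activity scored as increase over DMSO.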

[15] = biological target: Hepatocyte nuclear factor 4-alpha (Homo sapiens) (UniProt P41235); assay: ATG_HNF4a_TRANS: Attagene TRANS-FACTORIAL HepG2 Assay for human Hepatocyte Nuclear Factor 4 alpha (HNF4a) (AID 2282982; active = hit-call score of the fitted dose curve at least 0.9, where 1 is the maximum); details: HepG2 HNF4a transactivation reporter, mRNA readout
In short: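 Readout is fluorescent reporter-transcript fragments resolved by capillary electrophoresis after RT-PCR from HepG2 cells dosed for 24 h. Cells carried transfected GAL4-UAS reporter constructs measuring exogenous NR-GAL4 chimera activity; DMSO served as baseline.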

[16] = ATG_M_06_TRANS: Attagene TRANS-FACTORIAL HepG2 Assay for M06 Transcription Factor (Internal Marker) (AID 2282983; active = hit-call score of the fitted dose curve at least 0.9, where 1 is the maximum;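 also: reporter transcript level by RT-PCR then capillary electrophoresis fluorescence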); details: HepG2 Attagene TRANS M06 internal marker reporter
In short: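 Internal-marker background readout from a multiplexed TRANS reporter system in HepG2; 24 h dosing; mRNA induction quantified by RT-PCR plus capillary electrophoresis fluorescence; DMSO as negative control and baseline.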

[17] = ATG_NF_kB_CIS: Attagene CIS-FACTORIAL HepG2 Assay for human Nuclear Factor Kappa B (NF-kB) (AID 2282991); details: HepG2 Attagene cis-factorial NF-kB reporter mRNA; actives raise or lower the signal
In short: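 DMSO served as negative control and baseline for bidirectional curve fitting. Transiently transfected HepG2 cells were dosed for 24 h, then reporter transcripts were measured by RT-PCR with capillary electrophoresis detection.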

[18] = biological target: Bile acid receptor (Homo sapiens) (UniProt Q96RI1); assay: ATG_FXR_TRANS: Attagene TRANS-FACTORIAL HepG2 Assay for Farnesoid X Receptor (FXR) (AID 2282979; active = hit-call score of the fitted dose curve at least 0.9, where 1 is the maximum;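 also: hits raise reporter mRNA above DMSO so AC50 marks FXR activation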); details: HepG2 Attagene TRANS FXR-GAL4 reporter transcription
In short: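 After 24 h chemical treatment of transfected HepG2 cells, GAL4-UAS reporter transcripts driven by an exogenous FXR-GAL4 fusion were measured by RT-PCR and capillary electrophoresis. Increases over DMSO were fitted.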

[19] = biological target: Nuclear receptor subfamily 4 group A member 2 (Homo sapiens) (UniProt P43354); assay: ATG_NURR1_TRANS: Attagene TRANS-FACTORIAL HepG2 Assay for human Nuclear Receptor Related Protein 1 (NURR1) (AID 2282985; active = hit-call score of the fitted dose curve at least 0.9, where 1 is the maximum); details: HepG2 Attagene TRANS reporter, mRNA readout
In short: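 Transient transfection of HepG2, human liver cells, with multiple GAL4-UAS reporter transcription units. Cells dosed 24 h, RNA isolated, reverse-transcribed, PCR-amplified, FAM-labelled, HpaI-digested, sized by capillary electrophoresis. DMSO served as negative control.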

[20] = biological target: Cellular tumor antigen p53 (Homo sapiens) (UniProt P04637); assay: ATG_p53_CIS: Attagene CIS-FACTORIAL HepG2 Assay for human p53 Transcription Factor (AID 2282994); details: HepG2 p53 cis-element reporter, Attagene mRNA; actives raise or lower the signal
In short: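 HepG2 cells transiently transfected with multiplexed cis-regulated reporter transcription units read endogenous TF activity. After 24 h compound exposure, reporter mRNA was quantified by RT-PCR, fluorescent labelling, HpaI digestion and capillary electrophoresis; bidirectional fits versus DMSO baseline.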

Measured: AC50

Sequence of Glucocorticoid receptor (Homo sapiens) (P04150 whole entry, looked up, the tested form may be a part): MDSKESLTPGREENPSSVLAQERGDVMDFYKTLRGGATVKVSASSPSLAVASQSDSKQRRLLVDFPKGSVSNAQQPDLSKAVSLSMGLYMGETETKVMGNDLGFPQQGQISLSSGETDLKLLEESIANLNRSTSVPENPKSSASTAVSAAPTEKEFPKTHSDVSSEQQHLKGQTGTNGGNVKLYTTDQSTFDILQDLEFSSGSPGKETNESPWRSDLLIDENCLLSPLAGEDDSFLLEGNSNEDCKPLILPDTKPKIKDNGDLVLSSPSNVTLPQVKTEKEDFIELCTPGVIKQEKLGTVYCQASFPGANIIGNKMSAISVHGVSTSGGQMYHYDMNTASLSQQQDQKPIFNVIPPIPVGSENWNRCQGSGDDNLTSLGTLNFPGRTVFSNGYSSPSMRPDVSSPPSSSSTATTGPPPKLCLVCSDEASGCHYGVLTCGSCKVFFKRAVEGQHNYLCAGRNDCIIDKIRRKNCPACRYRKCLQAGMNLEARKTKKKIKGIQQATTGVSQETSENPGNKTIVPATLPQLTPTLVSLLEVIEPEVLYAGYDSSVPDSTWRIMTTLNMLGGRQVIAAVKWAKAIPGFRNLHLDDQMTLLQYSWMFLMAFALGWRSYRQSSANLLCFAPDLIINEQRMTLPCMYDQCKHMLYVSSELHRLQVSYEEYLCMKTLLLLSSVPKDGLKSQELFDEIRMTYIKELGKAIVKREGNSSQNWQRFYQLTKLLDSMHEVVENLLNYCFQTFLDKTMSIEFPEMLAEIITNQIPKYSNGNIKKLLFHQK
Sequence of Hepatocyte nuclear factor 4-alpha (Homo sapiens) (P41235 whole entry, looked up, the tested form may be a part): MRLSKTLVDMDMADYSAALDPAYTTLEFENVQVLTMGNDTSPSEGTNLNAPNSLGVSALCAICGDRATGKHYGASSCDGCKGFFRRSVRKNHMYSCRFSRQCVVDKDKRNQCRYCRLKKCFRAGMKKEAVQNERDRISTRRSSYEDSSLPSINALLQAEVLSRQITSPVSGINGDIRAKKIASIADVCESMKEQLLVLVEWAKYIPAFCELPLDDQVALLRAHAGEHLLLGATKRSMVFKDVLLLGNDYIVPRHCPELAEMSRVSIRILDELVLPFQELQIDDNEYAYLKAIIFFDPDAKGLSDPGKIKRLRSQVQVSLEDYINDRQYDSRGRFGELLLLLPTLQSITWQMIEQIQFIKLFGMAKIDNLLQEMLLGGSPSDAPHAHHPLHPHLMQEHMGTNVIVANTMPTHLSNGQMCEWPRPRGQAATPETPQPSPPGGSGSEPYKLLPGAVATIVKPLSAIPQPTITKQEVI
Sequence of Transcriptional activator Myb (Homo sapiens) (P10242 whole entry, looked up): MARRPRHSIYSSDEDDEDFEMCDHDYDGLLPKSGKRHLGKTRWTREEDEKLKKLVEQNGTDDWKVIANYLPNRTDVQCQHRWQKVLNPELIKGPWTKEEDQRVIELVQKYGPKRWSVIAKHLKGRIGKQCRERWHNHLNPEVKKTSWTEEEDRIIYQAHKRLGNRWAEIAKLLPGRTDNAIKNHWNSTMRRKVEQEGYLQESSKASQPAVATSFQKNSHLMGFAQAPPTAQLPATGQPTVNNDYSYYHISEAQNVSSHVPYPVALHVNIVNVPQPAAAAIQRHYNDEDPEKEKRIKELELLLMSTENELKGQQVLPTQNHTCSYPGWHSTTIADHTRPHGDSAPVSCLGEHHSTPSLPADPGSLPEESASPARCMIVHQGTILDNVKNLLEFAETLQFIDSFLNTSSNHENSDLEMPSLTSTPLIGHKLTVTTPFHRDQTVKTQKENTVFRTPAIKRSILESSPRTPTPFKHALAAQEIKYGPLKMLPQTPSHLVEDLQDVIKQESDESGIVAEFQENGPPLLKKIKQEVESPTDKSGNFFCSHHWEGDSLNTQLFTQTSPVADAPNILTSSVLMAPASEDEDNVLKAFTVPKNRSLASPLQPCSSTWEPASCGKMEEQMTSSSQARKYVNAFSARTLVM
Sequence of Nuclear receptor subfamily 4 group A member 2 (Homo sapiens) (P43354 whole entry, looked up, the tested form may be a part): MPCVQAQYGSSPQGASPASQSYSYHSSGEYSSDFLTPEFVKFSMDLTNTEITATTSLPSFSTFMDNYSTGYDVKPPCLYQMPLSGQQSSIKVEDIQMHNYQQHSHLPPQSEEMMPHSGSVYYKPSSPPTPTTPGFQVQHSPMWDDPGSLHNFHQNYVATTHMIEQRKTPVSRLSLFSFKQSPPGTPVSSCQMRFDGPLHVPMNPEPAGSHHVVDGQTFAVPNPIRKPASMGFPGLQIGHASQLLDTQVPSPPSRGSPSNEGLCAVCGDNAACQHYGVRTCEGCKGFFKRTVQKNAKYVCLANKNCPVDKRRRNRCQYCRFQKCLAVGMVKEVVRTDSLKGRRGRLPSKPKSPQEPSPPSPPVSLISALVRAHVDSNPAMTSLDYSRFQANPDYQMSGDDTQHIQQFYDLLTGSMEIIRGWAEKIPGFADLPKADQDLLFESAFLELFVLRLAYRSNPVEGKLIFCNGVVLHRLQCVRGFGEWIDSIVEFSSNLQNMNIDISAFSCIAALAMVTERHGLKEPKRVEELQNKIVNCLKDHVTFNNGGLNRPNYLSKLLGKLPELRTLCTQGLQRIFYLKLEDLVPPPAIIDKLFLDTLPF
Sequence of human Peroxisome Proliferator-activated Receptor alpha (PPARa), PPARA (gene 5465) (Q07869 whole entry, looked up, the tested form may be a part): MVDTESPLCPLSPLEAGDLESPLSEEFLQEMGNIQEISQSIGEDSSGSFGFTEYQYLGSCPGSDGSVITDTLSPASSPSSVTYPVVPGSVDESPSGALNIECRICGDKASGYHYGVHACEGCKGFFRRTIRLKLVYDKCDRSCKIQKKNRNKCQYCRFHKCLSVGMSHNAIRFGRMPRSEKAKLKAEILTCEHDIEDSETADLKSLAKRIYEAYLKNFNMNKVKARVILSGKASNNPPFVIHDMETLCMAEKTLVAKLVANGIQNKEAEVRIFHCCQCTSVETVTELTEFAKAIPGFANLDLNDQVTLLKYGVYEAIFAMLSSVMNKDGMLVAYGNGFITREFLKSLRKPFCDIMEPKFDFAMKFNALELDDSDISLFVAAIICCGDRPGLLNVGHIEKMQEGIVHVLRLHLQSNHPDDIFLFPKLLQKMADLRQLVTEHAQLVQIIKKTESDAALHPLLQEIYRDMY
Sequence of Myc proto-oncogene protein (Homo sapiens) (P01106 whole entry, looked up): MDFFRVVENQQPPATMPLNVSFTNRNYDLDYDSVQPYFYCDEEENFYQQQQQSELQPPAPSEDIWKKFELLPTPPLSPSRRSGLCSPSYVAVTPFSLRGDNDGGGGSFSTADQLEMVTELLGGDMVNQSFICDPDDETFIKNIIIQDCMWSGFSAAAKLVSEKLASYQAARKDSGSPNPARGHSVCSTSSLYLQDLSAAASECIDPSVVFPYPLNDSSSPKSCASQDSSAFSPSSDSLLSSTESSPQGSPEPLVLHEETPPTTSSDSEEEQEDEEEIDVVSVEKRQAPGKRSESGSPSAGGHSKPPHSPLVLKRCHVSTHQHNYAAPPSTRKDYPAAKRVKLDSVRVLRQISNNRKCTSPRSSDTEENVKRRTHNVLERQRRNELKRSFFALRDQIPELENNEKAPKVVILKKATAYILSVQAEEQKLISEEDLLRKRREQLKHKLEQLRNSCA
Sequence of Bile acid receptor (Homo sapiens) (Q96RI1 whole entry, looked up, the tested form may be a part): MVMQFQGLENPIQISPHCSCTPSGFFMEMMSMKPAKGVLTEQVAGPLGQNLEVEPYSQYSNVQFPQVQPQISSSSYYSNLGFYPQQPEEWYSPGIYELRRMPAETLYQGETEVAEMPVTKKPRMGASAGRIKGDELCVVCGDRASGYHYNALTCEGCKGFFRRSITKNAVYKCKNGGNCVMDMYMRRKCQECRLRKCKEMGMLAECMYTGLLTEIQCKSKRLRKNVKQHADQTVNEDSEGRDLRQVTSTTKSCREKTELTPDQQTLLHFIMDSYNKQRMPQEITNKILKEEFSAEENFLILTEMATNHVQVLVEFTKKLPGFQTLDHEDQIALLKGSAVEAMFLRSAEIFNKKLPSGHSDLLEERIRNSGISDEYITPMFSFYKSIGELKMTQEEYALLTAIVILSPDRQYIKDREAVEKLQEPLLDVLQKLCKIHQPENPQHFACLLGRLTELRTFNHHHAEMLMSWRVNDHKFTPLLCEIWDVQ
Sequence of Oxysterols receptor LXR-beta (Homo sapiens) (P55055 whole entry, looked up, the tested form may be a part): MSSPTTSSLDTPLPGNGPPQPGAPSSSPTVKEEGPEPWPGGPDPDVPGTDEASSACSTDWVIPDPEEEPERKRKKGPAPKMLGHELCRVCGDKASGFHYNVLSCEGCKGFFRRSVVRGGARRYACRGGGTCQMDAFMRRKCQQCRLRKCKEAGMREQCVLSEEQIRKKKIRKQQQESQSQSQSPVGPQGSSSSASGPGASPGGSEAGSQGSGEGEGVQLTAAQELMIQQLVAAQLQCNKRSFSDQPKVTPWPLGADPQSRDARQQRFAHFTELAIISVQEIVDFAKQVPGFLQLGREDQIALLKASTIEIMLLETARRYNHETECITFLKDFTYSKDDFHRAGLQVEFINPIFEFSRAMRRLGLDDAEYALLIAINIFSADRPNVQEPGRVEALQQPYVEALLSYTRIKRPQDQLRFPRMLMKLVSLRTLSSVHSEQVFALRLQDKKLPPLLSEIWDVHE
Sequence of Nuclear respiratory factor 1 (Homo sapiens) (Q16656 whole entry, looked up): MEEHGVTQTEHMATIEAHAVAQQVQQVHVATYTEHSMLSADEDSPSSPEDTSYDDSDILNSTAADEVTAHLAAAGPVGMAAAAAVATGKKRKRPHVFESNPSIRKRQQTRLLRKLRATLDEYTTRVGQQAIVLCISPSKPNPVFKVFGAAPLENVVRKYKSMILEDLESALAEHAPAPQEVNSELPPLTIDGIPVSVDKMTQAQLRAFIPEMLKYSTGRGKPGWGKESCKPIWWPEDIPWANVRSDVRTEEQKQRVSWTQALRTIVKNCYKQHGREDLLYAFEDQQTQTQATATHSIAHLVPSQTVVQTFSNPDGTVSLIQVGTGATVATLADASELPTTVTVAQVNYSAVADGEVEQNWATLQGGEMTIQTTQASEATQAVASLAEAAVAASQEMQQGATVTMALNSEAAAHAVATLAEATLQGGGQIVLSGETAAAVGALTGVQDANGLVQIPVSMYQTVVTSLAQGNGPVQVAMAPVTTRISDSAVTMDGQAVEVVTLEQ

CC(C)(O)c1ccc(CNC(=O)c2cccnc2Oc2ccc(F)cc2)cc1
active: [8] 40.7 µM
not listed: [15] | [16] | [17] | [18] | [19] | [20]
inactive: all other assays above

CC(=O)OCC(COC(C)=O)OC(C)=O
not listed: [3] | [14] | [18] | [19] | [20]
inactive: all other assays above

Cc1cc(Cc2ccc(N)c(C)c2)ccc1N
not listed: [2] | [3] | [14] | [15] | [20]
inactive: all other assays above

CC(N)=O
not listed: [15] | [17] | [18] | [20]
inactive: all other assays above

CN(C)C(=O)NC1(c2ccccc2)CCN(CC[C@@]2(c3ccc(F)c(F)c3)CN(C(=O)c3ccccc3)CCO2)CC1
active: [8] 40.8 µM | [9] 100 µM | [20] 100 µM
not listed: [2] | [3] | [14] | [15] | [16] | [17] | [19]
inactive: all other assays above

CC(=O)S[C@H](C(=O)N[C@H]1Cc2ccccc2[C@H]2CCC[C@@H](C(=O)O)N2C1=O)C(C)C
not listed: [3] | [14] | [15] | [16] | [20]
inactive: all other assays above

NC(=Nc1ccccc1)Nc1ccccc1
active: [8] 5.38 µM | [9] 43.9 µM | [13] 6.06 µM
not listed: [17] | [19] | [20]
inactive: all other assays above

CCCCc1nc2cccnc2n1Cc1ccc(-c2ccccc2-c2nnn[nH]2)cc1
active: [8] 100 µM
not listed: [15] | [16] | [19] | [20]
inactive: all other assays above

CC(COCC(C)OC(=O)c1ccccc1)OC(=O)c1ccccc1 (configuration not stated)
not listed: [2] | [3] | [17] | [19] | [20]
inactive: all other assays above

CCCCCCC(CCCCCCCCCCC(=O)OCC(COC(C)=O)OC(C)=O)OC(C)=O (configuration not stated)
active: [14] 13.8 µM
not listed: [2] | [3] | [15] | [16] | [19] | [20]
inactive: all other assays above

CCCCC(CC)COP(=O)(OCC(CC)CCCC)OCC(CC)CCCC (configuration not stated)
active: [11] 12.5 µM | [12] 20 µM | [13] 20 µM
not listed: [2] | [3] | [14] | [15] | [16] | [19] | [20]
inactive: all other assays above

O=C(Oc1ccccc1)c1cccc(C(=O)Oc2ccccc2)c1
not listed: [2] | [15] | [16] | [17] | [20]
inactive: all other assays above

Nc1nc(Cl)nc2c1ncn2[C@H]1C[C@H](O)[C@@H](CO)O1
active: [17] 16.9 µM | [10] 0.494 µM | [14] 66.5 µM
not listed: [3] | [15] | [19]
inactive: all other assays above

CS(=O)(=O)c1ccc([C@@H](C[C@H]2CCC(=O)C2)C(=O)Nc2cnccn2)cc1Cl
active: [8] 48.9 µM
not listed: [16] | [18] | [20]
inactive: all other assays above

CCCCC(CC)CO (configuration not stated)
not listed: [3] | [20]
inactive: all other assays above

O=C(O)CN(CC(=O)O)CC(=O)O
active: [4] 0.386 µM
not listed: [2] | [16] | [20]
inactive: all other assays above
